Results on 22 compounds are retold here after PubChem BioAssay.

The test system of test [1] is XIP peptide (Xip251-270) binding. The experiment in a line: XIP fragment 251-270 binding compounds – biochemical, small-molecule microarray, fluorescence 635/667 nm, 0.1 µg/mL protein, primary screen (AID 1182). The conditions noted are these: fluorescent protein binding, 635 nm, higher = more signal, called active from +8 up or from −8 down.
For a further test, the system named is XIP peptide (Xip251-270). Nature of the test: compounds binding XIP fragment 251-270 – biochemical, small-molecule microarray, fluorescence 635/667 nm, 0.5 µg/mL protein, primary screen (AID 1183). The conditions noted are these: fluorescence 635 nm, higher = more signal.
Test [2] is described as follows: blood-stage malaria parasite viability loss – strain 3D7, DAPI fluorescence, 100 nL, primary screen (AID 1184).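 Note: parasites grown inside human red blood cells in medium with human serum.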 The conditions noted are these: P. falciparum 3D7 growth, 3 d, higher = more signal.
The target in test [3] is Homeobox protein Hox-A13 (Mus musculus) (UniProt Q62424). The experiment in a line: disruptors of Hoxa13 oligonucleotide interaction – biochemical, fluorescence polarization, labeled oligonucleotide, primary screen (AID 1185). The conditions noted are these: Hoxa13:DNA binding, 15 min, higher = more signal, called active from +8 up or from −8 down. Background: In fluorescence polarisation assays a small probe gives low polarisation when free and higher when bound to something large.
Sequence of Homeobox protein Hox-A13 (Mus musculus) (Q62424 whole entry, looked up): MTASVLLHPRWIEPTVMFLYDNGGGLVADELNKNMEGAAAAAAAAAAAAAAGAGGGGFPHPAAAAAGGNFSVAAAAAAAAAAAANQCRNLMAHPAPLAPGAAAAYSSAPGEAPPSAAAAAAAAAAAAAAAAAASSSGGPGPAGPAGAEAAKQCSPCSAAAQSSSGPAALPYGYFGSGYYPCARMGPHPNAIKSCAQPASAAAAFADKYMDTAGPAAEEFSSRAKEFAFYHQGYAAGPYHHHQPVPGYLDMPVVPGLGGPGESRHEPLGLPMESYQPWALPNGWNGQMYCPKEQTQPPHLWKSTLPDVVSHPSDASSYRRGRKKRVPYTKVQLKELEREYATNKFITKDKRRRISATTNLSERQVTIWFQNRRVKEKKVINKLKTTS

Test [4] in a line: blockers of DNA damage checkpoint Chk1 activation – imaging, HeLa, hydroxyurea, phospho-Chk1 antibody, percent positive cells, primary screen (AID 1186). The conditions noted are these: hydroxyurea-induced phospho-Chk1 immunofluorescence imaging, higher = more signal.
Test [5] in a line: blockers of DNA damage checkpoint Chk1 activation – imaging, HeLa, hydroxyurea, phospho-Chk1 nuclear intensity, primary screen (AID 1187). The conditions noted are these: hydroxyurea-induced phospho-Chk1 immunofluorescence imaging, higher = more signal.

Structures are written as SMILES. Active and inactive are the calls of the source. Unless noted, the rule behind the calls is not given here.

As to `CC(C)C(CO)N1C(=O)[C@@H]2[C@H]3C(=O)OCC=C[C@H]3OC23C=CCN(C(C)C)C(=O)[C@@H]13` (some centres not stated), the composite z-score in test [1] is 1.63 (inactive); in the test on XIP peptide (Xip251-270), -0.0455. Also, the z-score was -0.499 in test [2], -4.02 (inactive) in test [3], 0.475 (inactive) in test [4] and 0.305 (inactive) in test [5].

On to `COc1ccc([C@H]2C[C@H]3C(Br)=C[C@@H]2C(=O)[C@]32CO2)cc1`, for which the composite z-score is -0.244 (inactive) in test [1] and -0.22 with XIP peptide (Xip251-270). Moreover, the z-score in test [2] was -0.518; in test [3] it was -0.444 (inactive); in test [4], 0.0297 (inactive); in test [5], -0.237 (inactive).

As for `C=CCOC(=O)[C@H]1[C@@H]2C(=O)O[C@@H](c3ccccc3)[C@@H](c3ccccc3)N2[C@@H](c2ccc(OCCOC(=O)[C@@H]3C[C@@H]4C(=O)N5CCC[C@H]5C(=O)N4[C@@H]3c3cccc(OCCO)c3)cc2)[C@]12C(=O)Nc1ccccc12`, the results for the composite z-score (in test [1]; in the test on XIP peptide (Xip251-270)) were 1.48 (inactive) and 0.846, respectively. Further, the z-score is -1.71 in test [2], -0.113 (inactive) in test [3], -0.934 (inactive) in test [4] and -0.0548 (inactive) in test [5].

With `CCc1oc(CC[C@@H](CO)NC(=O)NCCn2cc(C3(O)CCCCC3)nn2)c(C(=O)OC)c1C(=O)OC`, the values for the composite z-score (in test [1]; with XIP peptide (Xip251-270)) were 1.53 (inactive) and 0.875, respectively. For the same compound, the z-score is -0.397 in test [2], -3.56 (inactive) in test [3], 0.259 (inactive) in test [4] and -0.0163 (inactive) in test [5].

As for `COc1ccc([C@H]2OC[C@@H]3CC4(CC=CC4)C(=O)N32)cc1`, the values for the composite z-score (in test [1]; in the test on XIP peptide (Xip251-270)) were -0.302 (inactive) and 0.345, respectively. For the same compound, the z-score is 0.301 in test [2], -0.0645 (inactive) in test [3], 0.0257 (inactive) in test [4] and -0.452 (inactive) in test [5].

With `COc1cc(OC)c(C(O)C2C=CC3C(=O)NC(=O)C3N2Nc2ccc(Cl)cc2Cl)cc1Br` (configuration not stated), the composite z-score in test [1] was 1.11 (inactive); in the test with XIP peptide (Xip251-270), 0.369. For the same compound, the z-score was -0.0679 in test [2], -5.65 (inactive) in test [3], 0.66 (inactive) in test [4] and 0.862 (inactive) in test [5].

Take `COCCOC(=O)N1C(=O)[C@@]2(c3cc(C#CCCO)ccc31)[C@H](c1ccc(OCCO)cc1)N1[C@H](c3ccccc3)[C@H](c3ccccc3)OC(=O)[C@H]1[C@@H]2C(=O)N1CCN(c2ncccn2)CC1`: the composite z-score was -0.112 (inactive) in test [1] and 0.676 in the test with XIP peptide (Xip251-270). In addition, the z-score is -1.98 in test [2], 0.671 (inactive) in test [3], 0.159 (inactive) in test [4] and -0.0774 (inactive) in test [5].

On to `O=C1C2C=CC(C(O)C(c3ccccc3)c3ccccc3)N(n3cnnc3)C2C(=O)N1Cc1ccccc1` (configuration not stated), for which the composite z-score in test [1] was 0.23 (inactive); in the test on XIP peptide (Xip251-270) it was 0.664. Moreover, the z-score in test [2] was -0.528; in test [3], -3.79 (inactive); in test [4], 0.414 (inactive); in test [5], -0.402 (inactive).

On to `CCOC(=O)C[C@H]1[C@H](OC(=O)c2cc3ccccc3oc2=O)[C@@H](NC(=O)Cc2ccc(OC)cc2)c2cc(OCCCO)ccc2N1C(=O)c1ccccc1`, for which the composite z-score is 0.48 (inactive) in test [1] and 0.853 in the test with XIP peptide (Xip251-270). Further, the z-score in test [2] was -1.9; in test [3], -2.46 (inactive); in test [4] it was 0.907 (inactive); in test [5], 0.546 (inactive).

For `CCCC[C@H]1OB(O)C[C@H]2C1=C(COc1ccccc1)C[C@H]1C(=O)N(C)C(=O)[C@H]12`, the composite z-score in test [1] is -0.146 (inactive); in the test with XIP peptide (Xip251-270), -0.544. The z-score was 1.68 in test [2], -4.62 (inactive) in test [3], -0.267 (inactive) in test [4] and 0.201 (inactive) in test [5].

As to `CN1C(=O)C2C=CC(C(O)c3ccccc3)N(Nc3ccccc3)C2C1=O` (configuration not stated), the results for the composite z-score (in test [1]; with XIP peptide (Xip251-270)) were 0.599 (inactive) and 0.357, respectively. The z-score was -0.206 in test [2], -2.83 (inactive) in test [3], 0.861 (inactive) in test [4] and 0.163 (inactive) in test [5].

For the compound `O=C1NCC(=O)N2[C@@H]1C[C@@H](C(=O)O)[C@H]2c1cccc(OCCO)c1`, the composite z-score is 6.39 (inactive) in test [1] and 1.02 in the test with XIP peptide (Xip251-270). Further, the z-score in test [2] was 0.0934; in test [3], -1.39 (inactive); in test [4] it was -0.467 (inactive); in test [5], -0.367 (inactive).

For `COc1ccc(NN2C(C(O)c3ccc([N+](=O)[O-])cc3)C=CC3C(=O)N(C4CCCCC4)C(=O)C32)cc1` (configuration not stated), the composite z-score in test [1] is -0.025 (inactive); in the test with XIP peptide (Xip251-270), -0.0788. For the same compound, the z-score in test [2] is -0.0215; in test [3], -3.73 (inactive); in test [4], -0.414 (inactive); in test [5], -0.331 (inactive).

As to `CC(=O)N1Cc2ccccc2C[C@@]2(COC(c3ccc(OCCCO)cc3)=N2)C1=O`, the composite z-score in test [1] was 1.44 (inactive); in the test on XIP peptide (Xip251-270), 0.81. The z-score is -2.28 in test [2], -3.13 (inactive) in test [3], -1.01 (inactive) in test [4] and -1.12 (inactive) in test [5].

For the compound `O=C1O[C@H](c2ccccc2)[C@H](c2ccccc2)N2[C@H]1[C@@H](C(=O)Nc1nc3ccccc3s1)[C@]1(C(=O)Nc3ccc(C#CCCO)cc31)[C@H]2c1ccc(OCCO)cc1`, the composite z-score is 0.497 (inactive) in test [1] and 0.769 with XIP peptide (Xip251-270). Further, the z-score in test [2] is -1.19; in test [3], 1.37 (inactive); in test [4], -0.239 (inactive); in test [5], -0.262 (inactive).

As to `CN1C(=O)C2C=CC(C(O)C3=C[C@H]4C[C@@H](C3)C4(C)C)N(Nc3ccccc3)C2C1=O` (some centres not stated), the composite z-score in test [1] was 0.654 (inactive); in the test on XIP peptide (Xip251-270), 0.151. The z-score is 0.821 in test [2], -3.75 (inactive) in test [3], -0.556 (inactive) in test [4] and -0.864 (inactive) in test [5].

Regarding `O=C(NCc1ccccc1)[C@@]1(Cc2ccccc2)N=C(c2ccc(OCCCO)cc2)O[C@H]1c1ccccc1`, the composite z-score in test [1] is 1.46 (inactive); in the test with XIP peptide (Xip251-270), 0.684. Also, the z-score in test [2] was -2.39; in test [3] it was -1.7 (inactive); in test [4], -0.306 (inactive); in test [5] it was 0.0631 (inactive).

Regarding `C=C(COC)/C(=C/C[C@H](OC(=O)c1ccncc1)c1ccc(OCCO)cc1)c1cnc2ccccc2c1`, the values for the composite z-score (in test [1]; in the test on XIP peptide (Xip251-270)) were 0.908 (inactive) and 0.791, respectively. The z-score in test [2] was -2.77; in test [3], -4.16 (inactive); in test [4], 0.157 (inactive); in test [5] it was 0.313 (inactive).

For `Cc1ccc(S[C@]2(C(=O)NCCN3CCOCC3)CC(=O)N(Cc3ccccc3Cl)[C@@H]2c2ccc(CO)cc2)cc1`, the composite z-score in test [1] is -0.255 (inactive); with XIP peptide (Xip251-270) it was 0.686. Also, the z-score is -1.47 in test [2], -4.04 (inactive) in test [3], -0.114 (inactive) in test [4] and -0.121 (inactive) in test [5].

Turning to `C=C(COC)/C(=C/C[C@@H](OC(C)=O)c1ccc(OCCO)cc1)c1cc(C(=O)OC)ccc1OC`, the composite z-score in test [1] is 2.57 (inactive); with XIP peptide (Xip251-270) it was 0.762. Further, the z-score in test [2] is -3.06; in test [3], -4.45 (inactive); in test [4], -0.307 (inactive); in test [5] it was -0.333 (inactive).

`COCCCN1C(=O)[C@@]2(c3ccc([N+](=O)[O-])cc3)CC(=O)N(C3CCCCC3)[C@@H]2c2ccc(CO)cc21`: the composite z-score is 0.0996 (inactive) in test [1] and 0.154 in the test with XIP peptide (Xip251-270). The z-score in test [2] was -0.599; in test [3], -0.329 (inactive); in test [4] it was 0.0889 (inactive); in test [5], 0.133 (inactive).

Consider `C[N+](C)(C)CCCCNC(=O)[C@H]1C[C@H]2C(=O)N[C@@H](Cc3ccccc3)C(=O)N2[C@H]1c1ccc(O)cc1`, for which the composite z-score in test [1] is 1.17 (inactive); in the test on XIP peptide (Xip251-270), -0.229. Besides, the z-score was 0.498 in test [2], -1.49 (inactive) in test [3], 0.671 (inactive) in test [4] and 0.345 (inactive) in test [5].
